# Bioassay records as filed in PubChem BioAssay.
# HP1b chromo inh = HP1-beta chromodomain-methylated histone interaction inhibition; P83916; AlphaScreen HP1-beta / biotin-H3K9me3 peptide binding; Potency, µM (titrated, usually from 114 µM), for the others: at the highest dose activity change, negative = inhibition, most hits filed as inhibitors; 390,000 tested, 0.56% active; AID 540317; also: nearly all actives have a fitted effect of over 70% in size
# Target sequence (P83916 whole entry, looked up): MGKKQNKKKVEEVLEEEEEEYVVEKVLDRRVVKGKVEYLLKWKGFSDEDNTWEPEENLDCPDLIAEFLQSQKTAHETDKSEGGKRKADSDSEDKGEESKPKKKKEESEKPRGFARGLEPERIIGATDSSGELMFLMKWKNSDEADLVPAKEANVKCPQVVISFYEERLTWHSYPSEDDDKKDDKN
#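 Compound inhibition of the preformed complex between 50 nM HP1-beta and 50 nM biotinylated H3K9me3 peptide was read by AlphaScreen. Buffer was PBS pH 7.4 with 0.01% Tween-20. Incubations ran 30 min at room temperature, with 10 ug/mL donor/acceptor beads.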
# G9a inh = G9a (human) methyltransferase inhibition. Q96KQ7. G9a H3K9 monomethylation, AlphaScreen, 2 h. Potency, µM (highest dose often 102 µM), without a hit: at the highest dose activity, negative = inhibition, hits mostly inhibitors. 350,000 tested, 8.8% active; also: % is scaled to controls: 0 for no effect and ±100 for the full control effect; nearly all actives have a fitted effect of over 75% in size
# Target sequence (Q96KQ7 913-1193 limits assumed): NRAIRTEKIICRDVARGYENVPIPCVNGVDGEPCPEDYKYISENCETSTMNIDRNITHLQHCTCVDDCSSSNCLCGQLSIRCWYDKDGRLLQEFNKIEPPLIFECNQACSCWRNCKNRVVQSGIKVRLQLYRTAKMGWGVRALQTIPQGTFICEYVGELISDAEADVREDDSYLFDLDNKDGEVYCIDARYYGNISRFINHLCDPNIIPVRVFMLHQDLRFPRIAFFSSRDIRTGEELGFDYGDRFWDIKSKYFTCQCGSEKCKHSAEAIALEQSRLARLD
#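 G9a (20 nM) preincubated 15 min RT with compounds, then 500 nM biotinylated H3K9 peptide and 20 uM SAM added; 2 h RT reaction. Monomethyl-H3K9 product detected by AlphaScreen with anti-H3K9me1 antibody, streptavidin donor and anti-rabbit IgG acceptor beads.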
# TDP1 inh = inhibitors of human tyrosyl-DNA phosphodiesterase TDP1; Q9NUW8; recombinant TDP1, AlphaScreen DNA substrate cleavage; Potency, µM (doses to about 130 µM), for inactives: at the highest dose activity change, negative = inhibition, actives largely listed as inhibitors; 350,000 tested, 0.28% active; AID 485290; also: % is scaled to controls: 0 for no effect and ±100 for the full control effect; nearly all actives have a fitted effect of over 40% in size
#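 Here, a 5' biotin and 3' phosphotyrosine-FITC DNA oligonucleotide reports Tdp1 activity: intact substrate bridges AlphaScreen beads, while cleavage leaves a 3' phosphate and drops signal. All incubations at room temperature.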
# BAZ2B block = BAZ2B (human) inhibition; 360,000 tested, 4.4% active; Potency, µM (doses to about 114 µM), inactives show at the highest dose activity change, negative = inhibition, hits mostly inhibitors; AlphaScreen BAZ2B-H3K14Ac peptide displacement; also: % is scaled to controls: 0 for no effect and ±100 for the full control effect; nearly all actives have a fitted effect of over 60% in size
#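 Compounds, titrated to a top concentration of 110 uM, were incubated 30 min at room temperature with preformed BAZ2B/acetyl-K14 H3 peptide complex (50 nM each). Proximity signal was measured by AlphaScreen after 20 min with beads.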
# JMJD2A Tudor = inhibitors of human JMJD2A Tudor domain | O75164 | AlphaScreen JMJD2A-Tudor / H3K4me3 peptide binding | Potency, µM (titrated, usually from 114 µM), for the others: at the top dose activity change, negative = inhibition, usual class: inhibitors | 390,000 tested, 4.4% active; also: % is scaled to controls: 0 for no effect and ±100 for the full control effect; nearly all actives have a fitted effect of over 50% in size
# Sfp PPTase inh = blocks B. subtilis Sfp PPTase activity. Q9F4F7. Biochemical Sfp PPTase activity, qHTS. Potency, µM, for inactives: largest response in the series, negative = inhibition, actives largely listed as inhibitors. 310,000 tested, 3.5% active. AID 1490;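 also: the enzyme is Sfp with the accession as filed and its product quenches rhodamine fluorescence; 0% = enzyme reaction without inhibitor and -100% = no enzyme wells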
#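 With Hepes-Na pH 7.6 buffer containing 10 mM MgCl2, Sfp (15 nM) modified BHQ-2-YbbR (12.5 uM) using rhodamine-CoA (5 uM). Two reads 30 minutes apart at 525/598 nm yielded each well's rate.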
# Numbers without * were called inactive; ? = inconclusive; nt = no result given; ! = not confirmed by another sample; [ ] = remark or other dose. Most compounds without a hit are left out; they make up all but 12% or so of the library. Calls follow the shape of the dose curve; as a rule, active = well fitted curve in the direction sought with a large enough effect; inconclusive = small, poorly fitted or top-dose-only effect, or another doubt; inactive = no such curve, though single readings can be large; an effect the other way counts as inactive or inconclusive. Potency is read from the fitted curve at half-maximal effect.
SMILES,HP1b chromo inh,G9a inh,TDP1 inh,BAZ2B block,JMJD2A Tudor,Sfp PPTase inh
CC1=CC(c2ccccc2)n2nc(N3C(=O)CCC3=O)nc2N1 (stereo not given),35%,20µM*,0%,?,79µM*,-8%
O=S(=O)(c1ccccc1F)N1CCN(Cc2cc3c(cc2O)OCO3)CC1,39%,?,7%,?,?,nt
CN(C)c1ccc(CNC(=O)C2CCN(C(=O)c3ccc(-n4ccc5ccccc54)s3)CC2)cc1,?,?,13%,-29%,18µM*,nt
CCN1CCN(C2=NC(=O)/C(=C/c3ccc(C)o3)S2)CC1,-16%,32µM*,-12%,?,-31%,16µM*
O=C(NC1CCCCC1)c1c2c(nc3ccccc13)CCC2,25%,?,-6%,50µM*,-24%,-8%
C[C@H](NC(=O)c1nc[nH]c1C(=O)NCC(=O)OCc1ccccc1)C(=O)OCc1ccccc1,32%,nt,nt,14%,-31%,-6%
CC1=C(C(=O)Nc2cc(C(=O)NCCCOC(C)C)ccc2C)SCCO1,16%,33%,nt,7%,1%,5%
C/C(=N\NC(=O)c1ccc(-c2ccccc2)cc1)c1ccco1,0%,13%,-7%[0.0935 µM],-9%,-19%,14%
CCC1(c2ccc(F)cc2)NC(=O)NC1=O (stereo not given),17%,-10%,6%,10%,-7%,15%
CCN1C(=O)[C@@H]2[C@@H](c3ccc(-c4ccc(Cl)c(Cl)c4)c(OC)c3)N3CCC[C@@]3(C(=O)OC)[C@@H]2C1=O,-4%,6%[2.33 µM],7%,?,?,nt
Cn1c(N)c(C(=O)CSc2ncn[nH]2)c(=O)n(C)c1=O,29%,1%,3%,3%,-2%,4%
CNS(=O)(=O)c1cc(Br)ccc1S(=O)c1ccccc1C(=O)O (stereo not given),36%,nt,3%,4%,-9%,0%
CC(NC(=O)c1ccccc1NC(=O)c1nsc2ccccc12)c1ccccc1 (stereo not given),4%[57 µM],-5%[59 µM],0%,-3%,-2%,nt
CCOc1cccc(CNn2cnnc2)c1OCc1ccccc1Cl,20%,11%[59 µM],3%,-3%,-15%,19%
Cc1ccc(S(=O)(=O)N2CCN(CC(=O)NCC3(N4CCOCC4)CCCCC3)CC2)cc1,11%,45µM*,-11%,-2%,-19%,nt
O=C(C1=C(O)C(=O)N(Cc2ccco2)C1c1cccc([N+](=O)[O-])c1)c1ccco1 (stereo not given),-13%,nt,1%,5%,50µM*,?
COc1ccccc1NC(=O)CSc1nnc(Cc2cccn2C)n1CCc1ccccc1,-11%,?,5%,50µM*,?,7%
CN(C)CCOC(C)(c1ccccc1)c1ccccn1 (stereo not given),8%,10µM*!,8%,0%,-7%,7%
O=C(O)/C(=C\c1ccco1)NC(=O)c1cccc2ccccc12,-11%,nt,0%,?,89µM*,79µM*
O=C(NCC1COCCO1)c1ccc2nc(Cc3cccc(Cl)c3)oc2c1 (stereo not given),23%,nt,0%,0%,-5%,6%
CCOC(=O)NNc1ccc(C(F)(F)F)cn1,12%,7%,6%,1%,10µM*,?
Oc1[nH]c2ccccc2c1N=Nc1c(F)c(F)c(Cl)c(F)c1F,52%,-3%,nt,-7%,-1%,18%
S=C(NCCCn1ccnc1)Nc1cccc(Cl)c1,42%,79µM*,-1%,45µM*,-12%,4%
CCCC/C=C/C(NC(=O)C(C)(C)C)c1ccccc1 (stereo not given),nt,nt,1%,nt,nt,20%
CC(C)(C)c1ccc(/C=N/Nc2ccc(C(=O)O)cc2)cc1,-10%,1.8µM*,8%,-38%,?,9%
SMILES,HP1b chromo inh,G9a inh,TDP1 inh,BAZ2B block,JMJD2A Tudor,Sfp PPTase inh
CCOc1ccc(CC(=NCCc2ccccc2)C2=C(O)CC(C)(C)CC2=O)cc1OCC,34%,71µM*,-3%,-4%,-13%,4%
O=C(CSc1n[nH]c(-c2ccccc2)n1)Nc1ncccn1,37%,?,-3%,-36%,0%,15%
O=C(COc1ccccc1)NCC(=O)N/N=C/c1cccs1,61%,11%[59 µM],3%,1%,-6%[11.4 µM],9%
COC(=O)C1=C(C)N(Cc2ccccc2)C(=NCC2CC2)N[C@H]1c1ccccc1,25%,-4%[12.7 µM],0%,4%,?,12%
Oc1ccc(C(O)CNCCCCCCNCC(O)c2ccc(O)c(O)c2)cc1O (stereo not given),nt,-40%[12.7 µM],nt,nt,nt,?
CCc1ccccc1Nc1nc2cc(Cl)c(Cl)cc2nc1-n1nc(C)cc1C,34%,11%[59 µM],0%,14%,6%,nt
COc1ccc(N=C2O/C(=C/c3sc(=S)n(CC4CCCO4)c3O)N=C2C#N)cc1 (stereo not given),?,11µM*,9%,8.9µM*,?,2.8µM*
Cc1cccc(N=Nc2ccc(O)c3ncccc23)c1,?,7.1µM*,5%,8.9µM*,32µM*,-3%
Cc1c(NC(=O)COC(=O)c2c3c(nc4ccccc24)CCCC3)c(=O)n(-c2ccccc2)n1C,44%,24%[59 µM],3%,9%,-7%,12%
CCN(CC#CCC1(O)c2ccccc2-c2ccccc21)CCO,-4%,-11%[0.0925 µM],2%,?,89µM*,89µM*
CCc1ccccc1NS(=O)(=O)c1c(C(=O)N2CCCCCC2)c(C)n(C)c1C,42%,-4%,7%,?,-25%,6%
COc1cccc(C2C(C#N)=C(NC(=O)NCc3ccccc3)Oc3ccc4ccccc4c32)c1 (stereo not given),nt,nt,nt,nt,-10%,nt
CCOc1ccc(C(=O)Nc2cccc(NC(=O)c3ccco3)c2)cc1Cl,3%,-29%[59 µM],0%[12.3 µM],-1%,-25%,nt
CCC(C)C(=O)Nc1nc(C)c(-c2csc(Nc3cc(OC)ccc3OC)n2)s1 (stereo not given),-17%,22µM*,11%,50µM*,50µM*,6%
CCN(CC)Cc1cc(NC2=NS(=O)(=O)c3ccccc32)ccc1OC(=O)c1ccccc1,43%,79µM*,4%,-7%,-10%,7%
CCCN1CCc2c(sc(NC(=S)NC(=O)c3ccccc3)c2C#N)C1,?,10µM*,5%,?,?,50µM*
COc1ccc(CCNC(=O)c2ccc3c(c2)N(Cc2ccc(Cl)cc2)CCS3)c(OC)c1,28%,8%[59 µM],6%,-23%,-24%,nt
COCCNC(=S)NNc1ccccc1[N+](=O)[O-],?,?,6%,50µM*,?,10µM*
CC1CCN(c2nn3c(=O)c(C(=O)NCCCOC(C)C)cnc3s2)CC1,45%,14%[59 µM],8%,32%,-18%,nt
CC(=O)N[C@@H](CC(=O)O)C(=O)N[C@@H](CCC(=O)O)C(=O)O,nt,22%[21.5 µM],16µM*!,nt,nt,?
